This is an account of results in PubChem BioAssay AID449762 (Southern Research Specialized Biocontainment Screening …, 2010).

Molecules are shown by their SMILES. In all, about 330,000 compounds went through this assay and about 1,900 (0.58%) were called active. Roughly 4% stayed inconclusive and do not appear here. A selection follows. Potency and affinity values are given separately. Values without a mark were called inactive. Cut-off read from the data, not from the text of the source: inconclusive = inhibition above about 70% without an active follow-up result; inactive = below that.

This experiment in a line: M. tuberculosis growth inhibition, HTS (AID 449762).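 Note: bacterial growth assessed after seven days of incubation.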 The conditions noted are these: M. tuberculosis H37Rv growth inhibition, 7H9 media; at 25 µM; stronger effect = higher value.
As usually defined, the inhibition is the drop in the measured response relative to a control, in per cent. Turning to `O=C(NCC1CCCO1)C(=O)N/N=C/c1c(F)cccc1Cl` (stereo unspecified), the inhibition was 5.59%.

For the compound `NC(N)=Nc1nc2ccccc2o1`, the inhibition is 4.74%. For `CCCCN(C(=O)c1cnccn1)c1c(N)n(CCC)c(=O)[nH]c1=O` the value was -6.33%; for `CCC(=O)c1ccc(OCC(O)CN2CCN(c3ccccn3)CC2)cc1` (stereo unspecified), 4.67%. As to `CCC(=O)c1ccc(OCC(O)CN2CCN(c3ccc(F)cc3)CC2)cc1` (stereo unspecified), the inhibition is -1.98%. Consider `N#Cc1ccc(OCC(O)CN2CCN(CC(O)COc3ccc(C#N)cc3)CC2)cc1` (stereo unspecified), for which the inhibition was -5.84%. With `OC(CN1CCN(c2ncc(C(F)(F)F)cc2Cl)CC1)c1ccccc1` (stereo unspecified), the inhibition is 32.4%. In the case of `O=[N+]([O-])c1cc([N+](=O)[O-])c(Oc2cc(F)ccc2F)cc1NN1CCCCC1`, the inhibition was 5.39%. The result for `O=C(NCCc1ccccc1)C(=O)c1cn(CC(=O)N2CCCC2)c2ccccc12` reads -0.08%; that for `COc1cc(NC(=O)c2cccnc2SC)cc(OC)c1OC`, -4.5%; that for `Cc1cccc(NC(=O)c2nc[nH]c2C(=O)N(C)Cc2ccccc2)c1`, 27.5%. For `COc1cc(OC)cc(C(=O)N[C@H](C(=O)NC23CC4CC(CC(C4)C2)C3)C(C)C)c1` the value was -8.25%; for `CCCCCN(C(=O)CCC(=O)OCCOc1cccc(C)c1)c1c(N)n(CCCC)c(=O)[nH]c1=O`, 44.3%; for `CCOc1cc(Cl)c(NC(C)=O)cc1OCC`, -1.54%. The result for `CCOc1cc(NC(=S)Nc2ccc(Cl)cc2)c(OCC)cc1NC(C)=O` reads -3.61%; that for `CC(=O)c1cccc(NC(=O)C(C)OC(=O)c2ccc(Br)o2)c1` (stereo unspecified), 4.17%; that for `CCOC(=O)C1CCN(c2cc3c(cc2NC(=O)c2ccccc2)n(C)c(=O)n3C)CC1`, -3.19%.

Turning to `CCOC(=O)C1CCN(c2cc3c(cc2NC(=O)c2ccccc2F)n(C)c(=O)n3C)CC1`, the inhibition was 4.71%. As to `CCc1ccc(NC(=O)C2C3C=CC(C4CC34)C2C(=O)O)cc1` (stereo unspecified), the inhibition is 4.87%.

Turning to `CCCCCc1ccc(CC(=O)O)cc1`, the inhibition is -9.58%.

Turning to `CCCCCCNC(=O)C(=O)NCCc1ccc(Cl)cc1`, the inhibition was -8.55%. The result for `NS(=O)(=O)c1cc(C(=O)OC2CCOC2=O)ccc1Cl` (stereo unspecified) reads -0.59%; that for `N/C(=N\OC(=O)c1ccc2c(c1)OCO2)c1ccc([N+](=O)[O-])cc1`, 0.35%. For the compound `CS(=O)(=O)O/N=C1\CCCCC1c1ccc([N+](=O)[O-])cc1[N+](=O)[O-]` (stereo unspecified), the inhibition is 11.2%. The result for `COc1ncnc2c1sc1nc(-c3ccccc3)c3c(c12)CCCC3` reads 2.95%; that for `CCN(CC)CCNc1ncnc2c1sc1nc(N3CCOCC3)c3c(c12)CCCC3`, 13.5%.
